{"source": "PubChem BioAssay AID485338", "about": "(The Scripps Research Institute Molecular Screening Center, 2010)", "note": "Potency and affinity values are given separately. Active and inactive are the calls of the source.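 Rule for the calls: active = mean inhibition of cell viability at 10 µM of at least 40% (some results past the limit were not filed as active); inactive = the rest.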"}
{"assay": "DLD-1 cell viability reduction – luminescence, round 1, cytotoxicity control for KLF5 inhibitor project, late-stage follow-up (AID 485338)", "conditions": "DLD-1 viability, CellTiter-Glo ATP luminescence; series mostly up to 20 µM"}
{"smiles": "Cc1ccc2nc(NC(=O)CCCc3nc4ccccc4s3)sc2c1", "outcome": "inactive"}
{"smiles": "CCCc1ccc(-c2ccc(/C=C/C(=O)O)cc2)nc1", "outcome": "inactive"}
{"smiles": "CCOC(=O)c1sc(NC(=O)c2ccc3ncsc3c2)nc1C", "outcome": "inactive"}
{"smiles": "COC(=O)c1ccc2nc(Nc3nc4ccc(F)cc4s3)sc2c1", "outcome": "inactive"}
